# Laboratory results from PubChem BioAssay (EPA / NIEHS).
# Records with an inconclusive call do not appear. Where a structure was tested more than once in an assay, its records may differ in their call. Calls of active or inactive are those of the source. The calls were made as follows, unless noted: active = hit-call score of the fitted dose curve at least 0.9, where 1 is the maximum; inactive = score below 0.9.
# Assays:
# [1] = target: Estrogen-related receptor gamma (Homo sapiens) (UniProt P62508); experiment: ATG_ERRg_TRANS: Attagene TRANS-FACTORIAL HepG2 Assay for human Estrogen-Related Receptor gamma (ERRg) (AID 2282977; active = hit-call score of the fitted dose curve at least 0.9, where 1 is the maximum;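 also: hits increase reporter signal over DMSO so potencies reflect activators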); conditions: HepG2 Attagene TRANS reporter, ERRg transactivation
# Summary of the method: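 Exogenous NR-Gal4 chimera activity measured as reporter transcript induction after 24 h in transiently transfected HepG2 cells. RNA reverse-transcribed, PCR-amplified, 6-FAM-labelled and resolved by capillary electrophoresis; increase over DMSO baseline.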
# [2] = target: Glucocorticoid receptor (Homo sapiens) (UniProt P04150); experiment: ATG_GR_TRANS: Attagene TRANS-FACTORIAL HepG2 Assay for human Glucocorticoid Receptor (GR) (AID 2282978; active = hit-call score of the fitted dose curve at least 0.9, where 1 is the maximum;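 also: activators score as hits since higher reporter transcript over DMSO is fitted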); conditions: HepG2 Attagene TRANS GR reporter, mRNA transcription
# Summary of the method: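 HepG2 transient transfection, multiple reporter units, GAL4-UAS under NR-GAL4 chimera control. 24 h treatment. Reporter mRNA by RT-PCR/CE fluorescence, DMSO as negative control.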
# [3] = target: Bile acid receptor (Homo sapiens) (UniProt Q96RI1); experiment: ATG_FXR_TRANS: Attagene TRANS-FACTORIAL HepG2 Assay for Farnesoid X Receptor (FXR) (AID 2282979; active = hit-call score of the fitted dose curve at least 0.9, where 1 is the maximum;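 also: hits raise reporter mRNA above DMSO so AC50 marks FXR activation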); conditions: HepG2 Attagene TRANS FXR-GAL4 reporter transcription
# Summary of the method: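 Read-out: fluorescent reporter transcripts quantified by capillary electrophoresis after RT-PCR of total RNA. Source cells were HepG2 transiently carrying chimeric NR-GAL4 plus GAL4-UAS reporter units, dosed 24 h. Activity fitted upward relative to DMSO baseline.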
# [4] = target: Oxysterols receptor LXR-alpha (Homo sapiens) (UniProt Q13133); experiment: ATG_LXRa_TRANS: Attagene TRANS-FACTORIAL HepG2 Assay for human Liver X Receptor alpha (LXRa) (AID 2282980; active = hit-call score of the fitted dose curve at least 0.9, where 1 is the maximum); conditions: HepG2 Attagene TRANS reporter, LXRa transactivation
# Summary of the method: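 Read-out: reporter transcript levels by RT-PCR plus capillary electrophoresis, fluorescence intensity. Transiently transfected HepG2, exogenous NR-GAL4 chimera, GAL4-UAS reporters; 24 h compound exposure. Activity = increase over DMSO negative control.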
# [5] = target: Oxysterols receptor LXR-beta (Homo sapiens) (UniProt P55055); experiment: ATG_LXRb_TRANS: Attagene TRANS-FACTORIAL HepG2 Assay for human Liver X Receptor beta (LXRb) (AID 2282981; active = hit-call score of the fitted dose curve at least 0.9, where 1 is the maximum); conditions: HepG2 Attagene TRANS GAL4-LXRb reporter, mRNA
# Summary of the method: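 Multiplexed reporter assay, HepG2, 24 h dosing. Fluorescence of labelled RT-PCR products after capillary electrophoresis gives transcript level; positive fitting direction relative to DMSO.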
# [6] = target: Hepatocyte nuclear factor 4-alpha (Homo sapiens) (UniProt P41235); experiment: ATG_HNF4a_TRANS: Attagene TRANS-FACTORIAL HepG2 Assay for human Hepatocyte Nuclear Factor 4 alpha (HNF4a) (AID 2282982; active = hit-call score of the fitted dose curve at least 0.9, where 1 is the maximum); conditions: HepG2 HNF4a transactivation reporter, mRNA readout
# Summary of the method: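 Endpoint reflects transcriptional activation of a GAL4-UAS reporter by an HNF4a-GAL4 chimera in transfected HepG2 cells, 24 h post-dosing. Fluorescence from RT-PCR products separated by capillary electrophoresis; DMSO baseline.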
# [7] = ATG_M_32_TRANS: Attagene TRANS-FACTORIAL HepG2 Assay for M32 Transcription Factor (Internal Marker) (AID 2282984; active = hit-call score of the fitted dose curve at least 0.9, where 1 is the maximum;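 also: transcript level of a background control reporter unit measured by RT-PCR and capillary electrophoresis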); conditions: HepG2 Attagene TRANS M32 internal marker reporter
# Summary of the method: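 Internal-marker readout from a multiplexed transcription reporter panel. HepG2 cells were transfected with GAL4-UAS reporter units, treated 24 hours, and reporter transcript levels determined by fluorescence after RT-PCR and capillary separation.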
# [8] = target: Nuclear receptor subfamily 4 group A member 2 (Homo sapiens) (UniProt P43354); experiment: ATG_NURR1_TRANS: Attagene TRANS-FACTORIAL HepG2 Assay for human Nuclear Receptor Related Protein 1 (NURR1) (AID 2282985; active = hit-call score of the fitted dose curve at least 0.9, where 1 is the maximum); conditions: HepG2 Attagene TRANS reporter, mRNA readout
# Summary of the method: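 Endpoint: reporter mRNA increase relative to DMSO. HepG2 cells transfected with reporter units, treated 24 h; RNA processed by RT-PCR, labelling, HpaI digestion and capillary electrophoresis.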
# [9] = target: Transcriptional activator Myb (Homo sapiens) (UniProt P10242); experiment: ATG_Myb_CIS: Attagene CIS-FACTORIAL HepG2 Assay for human Myeloblastosis (Myb) Proto-Oncogene Transcription Factor (AID 2282986); conditions: HepG2 Attagene CIS-FACTORIAL Myb reporter transcription; actives raise or lower the signal
# Summary of the method: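 Multiplexed cis-reporter system in HepG2: transient transfection, 24 h treatment, mRNA readout by RT-PCR and capillary electrophoresis. Both increases and decreases are scored versus DMSO negative control.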
# [10] = target: Nuclear respiratory factor 1 (Homo sapiens) (UniProt Q16656); experiment: ATG_NRF1_CIS: Attagene CIS-FACTORIAL HepG2 Assay for human Nuclear Respiratory Factor 1 (NRF1) Orphan Gene (AID 2282987); conditions: HepG2 NRF1 cis-element reporter, Attagene multiplex; actives raise or lower the signal
# Summary of the method: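 Endogenous factor activity was captured via cis-element-driven reporter transcripts in HepG2 cells. Following 24 h chemical treatment, transcripts were quantified by RT-PCR and capillary electrophoresis.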
# [11] = ATG_NFI_CIS: Attagene CIS-FACTORIAL HepG2 Assay for human Nuclear Factor I (NFI) (AID 2282989); conditions: HepG2 cis-regulatory reporter, NFI response element transcription; actives raise or lower the signal
# Summary of the method: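 Cells: human liver HepG2, transiently transfected with promoter-regulated reporter transcription units. Exposure 24 h. Detection: fluorescent RT-PCR products separated by capillary electrophoresis, normalised to DMSO negative control.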
# [12] = target: Myc proto-oncogene protein (Homo sapiens) (UniProt P01106); experiment: ATG_Myc_CIS: Attagene CIS-FACTORIAL HepG2 Assay for human Myelocytomatosis (Myc) Proto-Oncogene Transcription Factor (AID 2282990); conditions: HepG2, Attagene cis-reporter transcription factor activity; actives raise or lower the signal
# Summary of the method: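 Transiently transfected HepG2 cells bearing cis-promoter reporter units for endogenous transcription factors; 24 h exposure. Reporter mRNA measured by RT-PCR, 6-FAM primer extension, HpaI cut and capillary electrophoresis; bidirectional fit relative to DMSO.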
# [13] = ATG_NF_kB_CIS: Attagene CIS-FACTORIAL HepG2 Assay for human Nuclear Factor Kappa B (NF-kB) (AID 2282991); conditions: HepG2 Attagene cis-factorial NF-kB reporter mRNA; actives raise or lower the signal
# Summary of the method: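 After 24 h compound incubation, transfected HepG2 cells yield total RNA; reporter cDNA is PCR-amplified, end-labelled with 6-FAM, HpaI-digested and analysed on a genetic analyser. Endogenous factor activity, DMSO-referenced bidirectional fit.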
# [14] = ATG_NRF2_ARE_CIS: Attagene CIS-FACTORIAL HepG2 Assay for human Nuclear Factor Erythroid 2 Related Factor 2 (NFR2) response to Antioxidant Response Elements (ARE) (AID 2282992); conditions: HepG2 Attagene ARE/NRF2 reporter, transcription factor activity; actives raise or lower the signal;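 as to AC50: reporter mRNA level measured by RT-PCR and capillary electrophoresis fluorescence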
# Summary of the method: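 Endogenous transcription factor activity in human liver HepG2 cells is tracked via a cis-element-driven reporter within a multiplexed set. mRNA induction is read by RT-PCR and capillary electrophoresis after 24 h, with DMSO as baseline.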
# [15] = ATG_Oct_MLP_CIS: Attagene CIS-FACTORIAL HepG2 Assay for human Octamer-Binding Transcription Factor (Oct) (AID 2282993); conditions: HepG2 Attagene cis-factorial Oct reporter, mRNA; actives raise or lower the signal
# Summary of the method: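 HepG2, transient MRTU transfection, cis promoter elements; 24 h dosing; RT-PCR/CE fluorescence read-out of reporter mRNA; fit both directions vs DMSO.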
# [16] = target: Cellular tumor antigen p53 (Homo sapiens) (UniProt P04637); experiment: ATG_p53_CIS: Attagene CIS-FACTORIAL HepG2 Assay for human p53 Transcription Factor (AID 2282994); conditions: HepG2 p53 cis-element reporter, Attagene mRNA; actives raise or lower the signal
# Summary of the method: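 Steps: transfect HepG2 with multiplexed cis reporter constructs; dose chemicals 24 h; extract RNA, reverse-transcribe, PCR-amplify reporter sequences; FAM-label, HpaI-digest, resolve fragments by CE. Activity fitted both directions relative to DMSO.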
# [17] = BSK_3C_uPAR: BioMAP Diversity Plus: 3C Assay for Urokinase-type plasminogen activator receptor (uPAR) Biomarker Activity (AID 2282998); conditions: BioMAP 3C HUVEC, uPAR biomarker ELISA; actives raise or lower the signal
# Summary of the method: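 A multiplexed primary-cell system built on human umbilical vein endothelium was used, with chemical present for 24 h before reading. Cell-surface uPAR was detected by ELISA; signal change in either direction counted against DMSO.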
# [18] = ATG_GAL4_TRANS: Attagene TRANS-FACTORIAL HepG2 Assay for GAL4 (Internal Marker) (AID 2282976; active = hit-call score of the fitted dose curve at least 0.9, where 1 is the maximum); conditions: HepG2 Attagene TRANS GAL4 internal marker reporter
# Summary of the method: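 RT-PCR/capillary electrophoresis readout of reporter mRNA. HepG2, transient MRTU transfection (GAL4-UAS reporters), 24 h compound exposure. Background-control endpoint, positive direction vs DMSO baseline.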
# [19] = ATG_M_06_TRANS: Attagene TRANS-FACTORIAL HepG2 Assay for M06 Transcription Factor (Internal Marker) (AID 2282983; active = hit-call score of the fitted dose curve at least 0.9, where 1 is the maximum); conditions: HepG2 Attagene TRANS M06 internal marker reporter
# Summary of the method: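 Read-out: fluorescent reporter cDNA fragments resolved by capillary electrophoresis after RT-PCR and HpaI cut. Source cells were HepG2 carrying transfected multi-reporter GAL4 constructs, dosed 24 h. Increase over DMSO control analysed.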
# [20] = BSK_3C_TissueFactor: BioMAP Diversity Plus: 3C Assay for Tissue Factor Biomarker Activity (AID 2282997); conditions: BioMAP 3C HUVEC, tissue factor biomarker readout; actives raise or lower the signal
# Summary of the method: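 HUVEC, 3C system, 24 h post-dose; Tissue Factor by ELISA; bidirectional fit vs DMSO baseline.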
# Chain of Cellular tumor antigen p53 (Homo sapiens) (P04637 whole entry, looked up, the tested form may be a part): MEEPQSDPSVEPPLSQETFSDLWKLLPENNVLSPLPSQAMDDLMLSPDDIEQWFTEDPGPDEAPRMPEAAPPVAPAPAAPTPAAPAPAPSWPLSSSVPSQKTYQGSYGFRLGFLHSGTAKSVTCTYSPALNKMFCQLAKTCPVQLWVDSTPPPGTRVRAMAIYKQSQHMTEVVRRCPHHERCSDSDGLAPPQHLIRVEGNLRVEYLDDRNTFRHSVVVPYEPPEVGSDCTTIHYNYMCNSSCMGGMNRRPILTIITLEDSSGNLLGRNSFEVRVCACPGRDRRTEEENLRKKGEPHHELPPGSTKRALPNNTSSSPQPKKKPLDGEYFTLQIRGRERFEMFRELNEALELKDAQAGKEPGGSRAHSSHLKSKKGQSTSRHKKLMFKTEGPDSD
# Chain of Nuclear receptor subfamily 4 group A member 2 (Homo sapiens) (P43354 whole entry, looked up): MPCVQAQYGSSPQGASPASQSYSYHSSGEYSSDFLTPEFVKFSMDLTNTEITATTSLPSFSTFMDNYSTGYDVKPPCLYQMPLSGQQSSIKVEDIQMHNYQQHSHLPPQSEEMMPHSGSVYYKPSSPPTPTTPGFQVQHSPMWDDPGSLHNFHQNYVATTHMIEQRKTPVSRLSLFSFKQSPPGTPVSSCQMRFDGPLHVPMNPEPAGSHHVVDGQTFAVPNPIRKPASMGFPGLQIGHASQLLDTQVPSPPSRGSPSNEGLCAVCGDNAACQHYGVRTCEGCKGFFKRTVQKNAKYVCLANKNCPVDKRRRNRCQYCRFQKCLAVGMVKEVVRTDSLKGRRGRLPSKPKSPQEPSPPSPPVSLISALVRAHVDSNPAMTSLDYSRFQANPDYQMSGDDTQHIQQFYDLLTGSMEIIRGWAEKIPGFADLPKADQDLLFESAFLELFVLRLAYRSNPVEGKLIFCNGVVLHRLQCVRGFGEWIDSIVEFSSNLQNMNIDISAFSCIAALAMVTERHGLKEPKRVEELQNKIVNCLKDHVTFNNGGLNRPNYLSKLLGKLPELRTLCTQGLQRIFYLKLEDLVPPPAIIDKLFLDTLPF
# Chain of Oxysterols receptor LXR-alpha (Homo sapiens) (Q13133 whole entry, looked up, the tested form may be a part): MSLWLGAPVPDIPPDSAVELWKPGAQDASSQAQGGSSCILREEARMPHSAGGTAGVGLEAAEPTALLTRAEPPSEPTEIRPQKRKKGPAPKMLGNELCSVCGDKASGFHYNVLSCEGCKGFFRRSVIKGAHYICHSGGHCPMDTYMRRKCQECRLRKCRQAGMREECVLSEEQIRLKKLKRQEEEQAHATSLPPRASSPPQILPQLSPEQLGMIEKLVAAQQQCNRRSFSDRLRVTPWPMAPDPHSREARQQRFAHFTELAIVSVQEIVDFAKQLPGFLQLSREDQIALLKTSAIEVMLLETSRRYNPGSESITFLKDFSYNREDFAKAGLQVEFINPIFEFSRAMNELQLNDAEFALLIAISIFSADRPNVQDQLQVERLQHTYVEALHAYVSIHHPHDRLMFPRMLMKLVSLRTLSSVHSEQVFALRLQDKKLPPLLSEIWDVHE
# Chain of Oxysterols receptor LXR-beta (Homo sapiens) (P55055 whole entry, looked up, the tested form may be a part): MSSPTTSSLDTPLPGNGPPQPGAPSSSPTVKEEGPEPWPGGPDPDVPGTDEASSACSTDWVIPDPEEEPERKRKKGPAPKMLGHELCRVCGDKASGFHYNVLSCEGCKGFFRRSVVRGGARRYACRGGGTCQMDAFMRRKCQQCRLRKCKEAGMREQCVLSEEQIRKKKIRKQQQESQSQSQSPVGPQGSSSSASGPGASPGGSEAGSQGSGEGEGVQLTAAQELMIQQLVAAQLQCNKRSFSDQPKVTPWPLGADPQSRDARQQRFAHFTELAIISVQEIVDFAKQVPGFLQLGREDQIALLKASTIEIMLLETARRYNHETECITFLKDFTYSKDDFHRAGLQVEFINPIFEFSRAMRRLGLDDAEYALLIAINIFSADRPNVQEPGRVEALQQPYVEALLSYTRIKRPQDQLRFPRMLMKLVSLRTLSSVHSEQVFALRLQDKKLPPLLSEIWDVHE
# Chain of Hepatocyte nuclear factor 4-alpha (Homo sapiens) (P41235 whole entry, looked up, the tested form may be a part): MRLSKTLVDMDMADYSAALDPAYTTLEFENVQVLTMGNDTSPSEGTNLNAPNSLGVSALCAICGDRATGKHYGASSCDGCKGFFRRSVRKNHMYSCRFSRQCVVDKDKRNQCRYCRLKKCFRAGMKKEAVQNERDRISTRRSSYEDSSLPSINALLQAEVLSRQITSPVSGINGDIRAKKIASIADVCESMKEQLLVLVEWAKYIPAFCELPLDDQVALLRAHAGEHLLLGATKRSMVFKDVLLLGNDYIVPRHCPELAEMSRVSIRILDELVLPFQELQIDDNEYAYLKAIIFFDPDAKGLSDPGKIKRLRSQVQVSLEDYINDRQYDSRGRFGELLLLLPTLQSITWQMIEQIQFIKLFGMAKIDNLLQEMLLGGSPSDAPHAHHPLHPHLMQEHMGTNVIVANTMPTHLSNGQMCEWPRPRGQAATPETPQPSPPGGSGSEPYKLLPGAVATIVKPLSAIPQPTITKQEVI
# Chain of Nuclear respiratory factor 1 (Homo sapiens) (Q16656 whole entry, looked up): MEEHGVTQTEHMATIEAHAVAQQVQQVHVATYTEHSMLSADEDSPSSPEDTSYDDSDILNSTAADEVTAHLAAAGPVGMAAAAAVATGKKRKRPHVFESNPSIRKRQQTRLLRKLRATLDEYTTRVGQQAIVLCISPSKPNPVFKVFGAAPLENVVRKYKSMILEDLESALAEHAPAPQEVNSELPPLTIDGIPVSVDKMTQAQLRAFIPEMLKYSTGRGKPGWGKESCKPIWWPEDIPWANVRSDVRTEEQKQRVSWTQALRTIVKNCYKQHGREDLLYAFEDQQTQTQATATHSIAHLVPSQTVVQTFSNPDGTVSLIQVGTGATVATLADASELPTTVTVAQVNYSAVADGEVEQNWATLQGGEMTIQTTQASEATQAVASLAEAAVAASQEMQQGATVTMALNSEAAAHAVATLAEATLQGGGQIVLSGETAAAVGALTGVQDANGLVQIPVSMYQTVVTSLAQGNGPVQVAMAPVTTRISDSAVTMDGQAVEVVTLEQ
# Chain of Estrogen-related receptor gamma (Homo sapiens) (P62508 whole entry, looked up, the tested form may be a part): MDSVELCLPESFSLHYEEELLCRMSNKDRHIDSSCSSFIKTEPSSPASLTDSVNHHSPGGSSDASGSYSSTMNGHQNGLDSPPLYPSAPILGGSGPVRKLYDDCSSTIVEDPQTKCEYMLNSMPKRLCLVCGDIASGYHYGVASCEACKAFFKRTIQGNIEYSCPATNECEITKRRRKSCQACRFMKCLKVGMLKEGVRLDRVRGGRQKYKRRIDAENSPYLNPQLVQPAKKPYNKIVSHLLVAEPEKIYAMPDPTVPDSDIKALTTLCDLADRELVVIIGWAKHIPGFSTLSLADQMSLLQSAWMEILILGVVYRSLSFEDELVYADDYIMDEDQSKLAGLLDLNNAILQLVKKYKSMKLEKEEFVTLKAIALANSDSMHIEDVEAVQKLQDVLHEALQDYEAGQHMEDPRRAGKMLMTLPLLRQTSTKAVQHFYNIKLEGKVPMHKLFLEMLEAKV
# Chain of Myc proto-oncogene protein (Homo sapiens) (P01106 whole entry, looked up): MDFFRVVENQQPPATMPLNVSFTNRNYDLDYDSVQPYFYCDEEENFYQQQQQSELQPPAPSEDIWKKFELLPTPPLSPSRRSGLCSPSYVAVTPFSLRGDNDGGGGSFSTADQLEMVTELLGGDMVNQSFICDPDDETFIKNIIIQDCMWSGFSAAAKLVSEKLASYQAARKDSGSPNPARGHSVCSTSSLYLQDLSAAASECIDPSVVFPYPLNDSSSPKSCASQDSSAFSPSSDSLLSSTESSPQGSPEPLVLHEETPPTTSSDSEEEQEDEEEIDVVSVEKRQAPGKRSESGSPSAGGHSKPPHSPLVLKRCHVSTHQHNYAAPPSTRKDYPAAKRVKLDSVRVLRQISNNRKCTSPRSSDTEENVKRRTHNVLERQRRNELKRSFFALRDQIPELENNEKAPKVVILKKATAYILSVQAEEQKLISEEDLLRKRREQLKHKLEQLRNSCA
# Chain of Transcriptional activator Myb (Homo sapiens) (P10242 whole entry, looked up): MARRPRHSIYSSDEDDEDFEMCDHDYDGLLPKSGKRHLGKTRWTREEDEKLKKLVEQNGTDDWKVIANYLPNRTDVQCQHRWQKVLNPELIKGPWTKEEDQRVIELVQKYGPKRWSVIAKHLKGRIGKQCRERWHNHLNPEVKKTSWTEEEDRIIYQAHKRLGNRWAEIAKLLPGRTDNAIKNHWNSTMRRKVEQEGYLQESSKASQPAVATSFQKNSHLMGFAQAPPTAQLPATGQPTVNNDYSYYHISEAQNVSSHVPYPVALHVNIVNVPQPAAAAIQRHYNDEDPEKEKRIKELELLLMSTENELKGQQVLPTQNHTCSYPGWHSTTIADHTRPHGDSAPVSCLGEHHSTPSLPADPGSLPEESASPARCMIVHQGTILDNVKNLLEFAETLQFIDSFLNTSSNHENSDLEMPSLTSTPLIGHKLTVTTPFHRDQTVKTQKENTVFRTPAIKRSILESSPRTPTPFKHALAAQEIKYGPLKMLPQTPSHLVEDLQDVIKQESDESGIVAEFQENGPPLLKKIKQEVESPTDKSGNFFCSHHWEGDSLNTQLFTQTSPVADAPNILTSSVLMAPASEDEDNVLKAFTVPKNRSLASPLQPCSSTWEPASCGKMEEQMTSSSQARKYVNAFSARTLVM
# Chain of Bile acid receptor (Homo sapiens) (Q96RI1 whole entry, looked up, the tested form may be a part): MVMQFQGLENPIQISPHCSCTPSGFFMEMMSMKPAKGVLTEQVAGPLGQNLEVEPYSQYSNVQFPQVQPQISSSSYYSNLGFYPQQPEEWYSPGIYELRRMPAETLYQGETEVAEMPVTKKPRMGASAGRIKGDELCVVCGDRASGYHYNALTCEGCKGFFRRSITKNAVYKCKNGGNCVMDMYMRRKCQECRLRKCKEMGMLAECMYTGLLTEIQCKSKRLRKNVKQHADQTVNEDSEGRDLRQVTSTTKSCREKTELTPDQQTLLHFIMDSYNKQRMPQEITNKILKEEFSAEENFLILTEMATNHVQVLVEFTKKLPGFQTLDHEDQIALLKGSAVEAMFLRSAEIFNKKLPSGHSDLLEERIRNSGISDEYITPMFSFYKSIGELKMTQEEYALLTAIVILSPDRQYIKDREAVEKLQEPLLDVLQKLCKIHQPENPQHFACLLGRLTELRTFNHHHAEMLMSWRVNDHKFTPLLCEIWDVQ
structure (smiles),measurement,setting,value
O=C(Nc1ccccc1)Nc1cnns1,outcome,[1],inactive
same,outcome,[2],inactive
same,outcome,[3],inactive
same,outcome,[4],inactive
same,outcome,[5],inactive
same,outcome,[6],inactive
same,outcome,[7],inactive
same,outcome,[8],inactive
same,AC50,[9],78.3 µM (active)
same,outcome,[10],inactive
same,AC50,[11],80.9 µM (active)
same,outcome,[12],inactive
same,outcome,[13],inactive
same,AC50,[14],50 µM (active)
same,AC50,[15],71.8 µM (active)
same,outcome,[16],inactive
same,outcome,[17],inactive
O=C(O)CCCOc1ccc(Cl)cc1Cl,outcome,[18],inactive
same,outcome,[4],inactive
same,outcome,[5],inactive
same,outcome,[6],inactive
same,outcome,[19],inactive
same,outcome,[9],inactive
same,outcome,[10],inactive
same,outcome,[11],inactive
same,outcome,[12],inactive
same,AC50,[14],63.9 µM (active)
same,outcome,[14],inactive
same,outcome,[15],inactive
same,outcome,[16],inactive
same,outcome,[17],inactive
CC(C)(C)C(O)C(Oc1ccc(Cl)cc1)n1cncn1 (stereo unspecified),outcome,[18],inactive
same,outcome,[4],inactive
same,outcome,[5],inactive
same,outcome,[6],inactive
same,outcome,[19],inactive
same,outcome,[7],inactive
same,outcome,[8],inactive
same,outcome,[9],inactive
same,outcome,[10],inactive
same,outcome,[11],inactive
same,outcome,[12],inactive
same,outcome,[13],inactive
same,AC50,[14],4.01 µM (active)
same,outcome,[14],inactive
same,AC50,[15],2.07 µM (active)
same,outcome,[15],inactive
same,outcome,[16],inactive
same,outcome,[17],inactive
CNC(=O)Oc1cccc(N=CN(C)C)c1,outcome,[3],inactive
same,outcome,[4],inactive
same,outcome,[5],inactive
same,outcome,[6],inactive
same,outcome,[19],inactive
same,outcome,[9],inactive
same,outcome,[10],inactive
same,AC50,[11],82.3 µM (active)
same,outcome,[12],inactive
same,AC50,[14],50 µM (active)
same,AC50,[15],25.7 µM (active)
same,outcome,[16],inactive
same,outcome,[17],inactive
CC(C)N(C(=O)COc1nnc(C(F)(F)F)s1)c1ccc(F)cc1,outcome,[1],inactive
same,outcome,[4],inactive
same,outcome,[5],inactive
same,outcome,[8],inactive
same,outcome,[9],inactive
same,outcome,[10],inactive
same,outcome,[11],inactive
same,outcome,[12],inactive
same,AC50,[13],12.6 µM (active)
same,AC50,[14],20.7 µM (active)
same,AC50,[15],17.2 µM (active)
same,outcome,[16],inactive
same,outcome,[17],inactive
O=C(NC(=O)c1c(F)cccc1F)Nc1ccc(OC(F)(F)C(F)OC(F)(F)F)c(Cl)c1 (stereo unspecified),outcome,[1],inactive
same,outcome,[4],inactive
same,outcome,[5],inactive
same,outcome,[6],inactive
same,outcome,[19],inactive
same,outcome,[9],inactive
same,outcome,[10],inactive
same,outcome,[11],inactive
same,outcome,[12],inactive
same,outcome,[13],inactive
same,AC50,[14],13.8 µM (active)
same,AC50,[15],19.9 µM (active)
same,outcome,[20],inactive
same,outcome,[17],inactive
CNC(=O)Oc1ccccc1OC(C)C,outcome,[2],inactive
same,outcome,[5],inactive
same,outcome,[8],inactive
same,outcome,[9],inactive
same,outcome,[10],inactive
same,outcome,[11],inactive
same,outcome,[12],inactive
same,outcome,[13],inactive
same,outcome,[14],inactive
same,outcome,[15],inactive
same,outcome,[16],inactive
same,outcome,[17],inactive
